GPR151 ag = activators of human GPR151, primary screen, cell-based, PathHunter beta-arrestin, luminescence. G-protein coupled receptor 151 (Homo sapiens), Q8TDV0. PathHunter beta-arrestin GPR151 cells. activation, % at 11.2 µM. 650,000 tested, 1% active. AID 1508602, 2020; in the data active = activation above about 4.9%;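 also: 0% = median of compound wells and 100% = cells with positive control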
MITF inh = MITF inhibitors, primary screen, biochemical, AlphaScreen, human | AlphaScreen MITF homodimerization, bead proximity signal | AID 1259374, 2018 | Microphthalmia-associated transcription factor (Homo sapiens), O75030 | inhibition, % at 2.6 µM | 650,000 tested, 0.91% active; in the data active = inhibition above about 50%;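 also: 0% = vehicle wells with protein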
Target sequence (O75030 whole entry, looked up): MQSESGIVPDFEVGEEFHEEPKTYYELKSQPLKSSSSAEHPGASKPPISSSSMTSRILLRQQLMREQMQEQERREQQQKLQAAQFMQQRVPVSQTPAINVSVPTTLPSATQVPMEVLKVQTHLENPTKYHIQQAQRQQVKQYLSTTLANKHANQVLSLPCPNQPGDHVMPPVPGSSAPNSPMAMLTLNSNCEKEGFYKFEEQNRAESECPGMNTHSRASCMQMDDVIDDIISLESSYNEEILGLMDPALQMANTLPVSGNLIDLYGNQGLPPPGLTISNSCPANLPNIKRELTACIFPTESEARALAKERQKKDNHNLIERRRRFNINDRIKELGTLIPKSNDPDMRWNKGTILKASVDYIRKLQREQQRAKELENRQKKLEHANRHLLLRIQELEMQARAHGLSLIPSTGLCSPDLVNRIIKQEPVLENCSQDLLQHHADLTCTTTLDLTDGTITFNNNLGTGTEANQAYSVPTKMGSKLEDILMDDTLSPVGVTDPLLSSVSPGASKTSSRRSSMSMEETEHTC
TEAD-YAP inh = TEAD-YAP interaction inhibition, primary screen, TEAD-YAP interaction inhibitor project, luminescence, HEK-TIYL cells; TEAD-Gal4/YAP UAS-luciferase luminescence; 640,000 tested, 1.4% active; AID 1259422, 2018; inhibition, % at 9.12 µM; in the data active = inhibition above about 32%;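 also: 0% = median of test compound wells and 100% = reference inhibitor wells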
FBW7 act = FBW7 E3 ligase activators, primary screen, biochemical, AlphaScreen, human. F-box/WD repeat-containing protein 7 (Homo sapiens), Q969H0. AlphaScreen FBW7–phospho-cyclin E peptide binding, activator screen. normalized activity (activation), % at 26.1 µM. AID 1259310, 2017. 650,000 tested, 0.13% active; in the data active = normalized activity above about 1.9%;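 also: purified mutant Fbw7 with reduced substrate affinity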
* = called active by the depositor. Most compounds without a hit are left out; they make up all but 3.5% or so of the library.

SMILES	GPR151 ag	MITF inh	TEAD-YAP inh	FBW7 act
COc1ccccc1N1CCN(Cc2cc(COCc3ccccc3)c3cccnc3c2O)CC1	0	49	74*	-1
CCC1=NN2C(=N)/C(=C\c3ccc(SCc4ccco4)o3)C(=O)N=C2S1	0	86*	-1	-1
O=C(Oc1cccc(NC(=O)c2ccco2)c1)c1cccc(S(=O)(=O)N2CCOCC2)c1	-3	18	-12	1
O=C1CCCN1CC(=O)N1CCCC1c1nc2ccccc2[nH]1 (centres undefined)	1	-7	-2	0
CCN(CC)C(=O)c1c(NC(=O)c2ccco2)sc2c1CCC(C(C)(C)C)C2 (centres undefined)	0	0	3	0
Cc1ccc(Nc2cc(C)nn2-c2nc(C)cc(=O)[nH]2)cc1	-1	14	58*	-1
COc1cccc(C2=CC(c3cc(OC)c(OC)c(OC)c3)n3ncnc3N2)c1 (centres undefined)	0	10	68*	0
C=CCn1c(C)cc(C(=O)CSc2nc3ccccc3[nH]2)c1C	0	15	53*	0
COc1ccc(-c2cc(C(F)(F)F)n3nc(C(=O)NC(C)(C)CC(C)(C)C)cc3n2)cc1OC	-1	-8	-11	0
Cc1ccccc1-c1nc2c(=O)n(C)c(=O)nc-2n(C)n1	-2	3	91*	0
O=c1c2c(nc3cc(-c4ccco4)[nH]n13)CCS2	-2	89*	-29	0
Cc1ccc(CC(=O)NCc2cccs2)cc1C	-1	-14	45*	0
CC(=O)Nc1ccc(C(C)(C)c2ccc(NC(C)=O)cc2)cc1	0	19	4	0
CCCNC(=O)N1CCCC1c1nnc(SCc2ccccc2)n1C (centres undefined)	-2	5	-1	0
CC(C)(C)C(=O)c1sc2c(c1N)c(=O)[nH]c(=O)n2CC1CCCO1 (centres undefined)	-1	5	0	0
O=C(Nc1nc2ccccc2s1)c1ccc(C(=O)c2ccccc2)cc1	-1	-3	-26	0
NC(=O)c1ccc(Nc2nccc(-c3ccccc3)n2)cc1	-4	-12	23	1
O=c1cc(N2CCOCC2)c2ccccc2s1	1	-7	1	0
CC(=O)c1cccc(NC(=O)CN(c2ccccc2)S(C)(=O)=O)c1	-1	-19	8	1.9*
COc1cccc(/C=N/NC(=O)c2cccc(Cn3nc(C)cc3C)c2)c1O	-1	57*	7	0
S=C(NNc1nc(N2CCCC2)nc(N2CCCC2)n1)NC1CCCCC1	0	-11	39*	0
COc1ccc2cc3cc(C(=O)Nc4cc(OC)c(OC)c(OC)c4)oc3nc2c1	1	7	58*	0
COc1ccc(/C=C2/SC(=Nc3ccc(O)cc3)NC2=O)c(OC)c1OC	2	0	0	0
Cc1ccc(C(=O)OCCCCN2C(=O)c3ccccc3C2=O)cc1NC(=O)c1ccco1	-2	18	7	0
O=C(O)C(Cc1ccccc1)N1C(=O)C2CCCCC2C1=O (centres undefined)	0	-4	6	2.6*
SMILES	GPR151 ag	MITF inh	TEAD-YAP inh	FBW7 act
Cc1ccccc1C(=O)Nc1ccc2nc(NC(=O)c3ccccc3C)sc2c1	1	7	55*	0
COCCn1c(SCC(=O)c2ccc(OC)cc2OC)nnc1-c1ccc(OC)cc1	0	-6	-1	0
O=c1oc2ccc(Cl)cc2c(=O)n1-c1cccc([N+](=O)[O-])c1	-3	-1	75*	0
O=C(Nc1ccc(OCc2ccccc2)cc1)c1ccc(CN2CCOCC2)cc1	1	7	49*	0
COc1ccc(C(CC(=O)O)NC(=O)COc2ccccc2OC)cc1 (centres undefined)	0	3	10	0
O=C(Nc1ccc(O)cc1)c1ccc([N+](=O)[O-])cc1	1	11	55*	0
O=C(NCc1ccccc1)c1ccc2cnc(Nc3ccc(-n4cnc(N5CCOCC5)n4)cc3)nc2c1	1	47	-2	0
Nc1cccc(-c2nc3cc4ccccc4cc3[nH]2)c1	-8	-14	50*	0
CCn1nc(-c2ccc(C(F)(F)F)cc2)nc2c(=O)n(C)c(=O)nc1-2	-8	15	-2	0
CC1(C)Cc2c(sc(NC(=O)c3ccccc3)c2C(=O)O)CO1	-5	4	47*	0
COc1cccc(N2C(=O)/C(=C/c3ccc([N+](=O)[O-])s3)C(=O)NC2=S)c1	-2	22	7	1
COc1cccc(NC(=O)Cn2c(C)cc(=O)c3cccc(OC)c32)c1	3	6	49*	1
CN(C)C(=O)c1ccc(N2C(=O)C3C4C=CC(C4)C3C2=O)cc1 (centres undefined)	0	-1	-4	0
O=C(NCCOc1ccccc1)c1cccc(Nc2ccncc2)n1	1	-8	-8	0
Cn1cccc1C(=O)NC(=O)COC(=O)c1ccc([N+](=O)[O-])o1	0	0	13	0
CCOC(=O)c1ccc(Nc2ncnc3c2cnn3C)cc1	-1	10	-17	0
CCOc1ccc(N(C(C)C(=O)Nc2ccccc2OCC)S(C)(=O)=O)cc1 (centres undefined)	0	9	54*	0
CN(Cc1ccccc1)S(=O)(=O)c1cc(C(=O)Nc2ccc(Br)cc2)ccc1F	1	-2	41*	0
CCOc1ccc(N2CSC3=C(C#N)C(c4ccco4)CC(=O)N3C2)cc1 (centres undefined)	1	69*	-11	0
CN1CCN(CC(=O)NCc2ccc(F)cc2)CC1	1	21	-5	0
CCN(CC)CCCn1c(-c2ccc(Cl)cc2)cn2c3ccccc3nc12	0	-3	2	1
CCOc1ccc(CC(=O)Nc2nn(C)c3c2C(c2ccco2)CC(=O)N3)cc1 (centres undefined)	-1	-6	9	0
CC(=O)c1cccc(-c2nc(NCCCN3CCCC3=O)c3ncn(-c4ccccc4)c3n2)c1	-1	-7	58*	0
CCOc1ccccc1OCC(=O)N/N=C/c1ccc(O)c([N+](=O)[O-])c1	0	0	55*	0
CCOC(=O)c1oc2ccccc2c1NC(=O)C1CCN(S(=O)(=O)c2ccc(C)cc2)CC1	-2	16	35*	1
Cc1cc(C)c(S(=O)(=O)N2CCc3ccccc32)cc1[N+](=O)[O-]	1	49	64*	0
COc1ccc(OCC(=O)Nc2ncc(Cc3ccc(Br)cc3)s2)cc1	-1	-159	1	1
O=C(c1ccncc1)N1CCC(Oc2ccc(Cl)cn2)CC1	0	13	8	1
CCn1nnc(NC(=O)c2ccc(OC(C)C)cc2)n1	-5	9	44*	0
C#CCOc1ccc(/C=C/c2nc(O)c([N+](=O)[O-])c(=O)[nH]2)cc1OC	2	-4	0	0

Screens: PubChem BioAssay, The Scripps Research Institute Molecular Screening Center
